The structures appear in SMILES notation. Hit rate of the full screen: of about 48,000 compounds, about 13,000 (27%) showed an effect of 50% or more. The list shows a part of the results.

The test deals with Wolbachia pipientis. Nature of the test: Anti-Wolbachia Cell-Based Screen. The note with it: 5 µM. It counts as functional. Set-up: scale not given: in the data most compounds retested in dose-response had high values.
Turning to `CCC(C)N1Cc2c(C(=O)N3CCOCC3)nn(C)c2C1.O=C(O)C(F)(F)F` (stereo unspecified), the “Percent Effect” value was 101.3%. For `Cc1cc(C)nc(Nc2nccnc2C2CCCN(C(C)C)C2)n1` (stereo unspecified), the “Percent Effect” value is recorded as 76.04%. The result for `CC(C)CN(CC(O)c1ccccc1)C(=O)Nc1nccs1` (stereo unspecified) reads 92.63%. Regarding `CS(=O)(=O)c1nccn1Cc1ccncc1`, the “Percent Effect” value was -5.065%.

For `COC(=O)c1sccc1S(=O)(=O)NCC1(O)CCOc2ccccc21` (stereo unspecified), the “Percent Effect” value is -4.679%.

Consider `CN(CC(=O)Nc1cccnc1)C1CCCN(c2cccnn2)C1` (stereo unspecified), for which the “Percent Effect” value worked out at 85.32%.

For the molecule `CCC(C#N)NC(=O)CCCOc1cccc(C(C)=O)c1` (stereo unspecified), the “Percent Effect” value is listed as 2.653%.

Regarding `Cn1c(CCCNc2nccnc2C#N)nc2ccccc21`, the “Percent Effect” value is listed as -4.565%. In the case of `Cn1cc(CN2CCc3c(c(COCC#N)nn3C)C2)cn1`, the “Percent Effect” value is listed as -10.53%. With `CC(=O)c1cc2ncc(C(=O)NC3CC3)cc2[nH]1`, the “Percent Effect” value worked out at 127.3%. Consider `O=C(NCCCC(=O)N1Cc2ccccc2C1)NCc1cccnc1`, for which the “Percent Effect” value is on record as 2.963%. The result for `CCOCC1CN(Cc2cccc(C#N)c2)Cc2nccn2C1.O=C(O)C(F)(F)F` (stereo unspecified) reads 5.676%. Take `Cc1ccc(CN(C)C(=O)C(C)n2cncn2)o1` (stereo unspecified): the “Percent Effect” value amounted to -9.156%. Turning to `Cc1noc(C)c1CNC(=O)N1CCC(OCC2CC2)CC1`, the “Percent Effect” value is reported as 12.01%. As for `CCc1csc(C2CCCN(C(=O)c3ccncc3)C2)n1` (stereo unspecified), the “Percent Effect” value is reported as 12.22%. `Cl.O=C(NCCn1nc(C2CCNC2)c2cccnc21)C1CCC1` (stereo unspecified): the “Percent Effect” value amounted to 119.3%. Consider `CN1CCN(C(=O)C2CCCc3[nH]ncc32)CC1` (stereo unspecified), for which the “Percent Effect” value is reported as -8.316%. For `Cc1ccc(S(=O)(=O)NC[C@H]2OC[C@@H](NCc3ccccc3)[C@@H]2O)cc1`, the “Percent Effect” value is recorded as -16.71%. Consider `O=C(C1CCCc2[nH]ncc21)N1CCCC2(C1)OCCO2` (stereo unspecified), for which the “Percent Effect” value is recorded as 23.68%.

For `Oc1nnc(-c2cccs2)c2sc(N3CCCC3)nc12`, the “Percent Effect” value was -2.433%. For `COc1ccccc1S(=O)(=O)N1CC(N(C)C)Cc2ccccc21` (stereo unspecified), the “Percent Effect” value is reported as 4.709%. As for `CNC(=O)[C@@]12CCO[C@@H]1CCN(S(=O)(=O)c1cccc(F)c1)C2`, the “Percent Effect” value is reported as -9.413%. Take `CC(=O)c1c(F)cccc1NC1CCN(C(=O)CC(C)C)CC1`: the “Percent Effect” value amounted to -2.175%. `O=C(Nc1cccc(CN2CCOC2=O)c1)N1CCOCC1`: the “Percent Effect” value was -4.373%. As for `Cc1cc(C(=O)N(C)S(C)(=O)=O)ccc1F`, the “Percent Effect” value is given as -1.159%. As for `COc1cccc(-c2ccnc3nc(N4CCCCC4)[nH]c(=O)c23)c1`, the “Percent Effect” value stood at 120.5%.

With `Cn1c(-c2ccc(F)cc2)cn2cc(C(=O)N3CC[C@@H](O)C3)nc2c1=O`, the “Percent Effect” value was 4.586%. As to `CC(C)c1noc(CNc2cccc(-c3nnnn3C)c2)n1`, the “Percent Effect” value was found to be -7.266%. For `Cc1nc(C)c(C(=O)N2Cc3cc(F)ccc3CC2C)o1` (stereo unspecified), the “Percent Effect” value is reported as -9.907%. For `COCc1nc(C2CC2)nn1-c1cc(Cl)ccc1OC`, the “Percent Effect” value is recorded as -14.4%.

`Cc1cc(C)n(CCCC(=O)N2CC[C@H]3NCCC[C@]3(CO)C2)n1`: the “Percent Effect” value is reported as -1.122%. In the case of `O=C(c1ccccc1-n1cccn1)N1CCC(Nc2cccnn2)CC1`, the “Percent Effect” value stood at 157.4%. Regarding `CNC(=O)NC(=O)CN1CCN(c2ccc(C(=O)OC)cc2)CC1C` (stereo unspecified), the “Percent Effect” value amounted to 123.3%. Take `Cc1nccc(CNC(=O)NCC(C)Oc2ccccc2F)n1` (stereo unspecified): the “Percent Effect” value is given as -7.985%. As for `CCS(=O)(=O)c1ncc(CN2CCOCC2)n1CCCc1ccccc1`, the “Percent Effect” value is listed as 6.125%. As to `COC(=O)C(c1ccccc1)N(C)C(=O)c1ccnc(C)n1` (stereo unspecified), the “Percent Effect” value turned out to be 100.7%.

For `Cc1cc(C(=O)NCc2ccc(F)cc2)c2c(C3CCCN3)noc2n1` (stereo unspecified), the “Percent Effect” value came out at 101.4%.

Regarding `N#Cc1ccc(N2CCCN(CC(=O)N3CCC3)CC2)cc1`, the “Percent Effect” value is reported as 4.301%.

For `CN(C)c1ccc(NC(=O)NCc2ccc(Cl)s2)cn1`, the “Percent Effect” value was 9.088%. The result for `N#Cc1ccc(N2CCC(c3nc(C(F)(F)F)c[nH]3)CC2)nc1` reads -13.67%. Turning to `COc1cccc2ccc(N3CCC(O)(c4ccc(C)cn4)CC3)nc12`, the “Percent Effect” value came out at 110%.

Consider `CC(C)c1cc(C(=O)N2CCCN(Cc3ccccc3)CC2)n[nH]1`, for which the “Percent Effect” value was -13.62%. Consider `O=C(NCC1CCOC1)c1cc(-c2cccc(Cl)c2)[nH]n1` (stereo unspecified), for which the “Percent Effect” value worked out at -2.907%. On to `CCn1c(C2CCN(C(=O)COCC(F)(F)C(F)F)CC2)n[nH]c1=O`, for which the “Percent Effect” value was found to be 14.31%.

In the case of `COCC(=O)N1CCN(c2cc(-n3cccc3)nc(C)n2)CC1`, the “Percent Effect” value is on record as -19%. `Cc1ccc(NC2CCN(C(=O)c3cccn3C)CC2)nn1`: the “Percent Effect” value is reported as 4.199%. For the molecule `Cc1ccc(CN2CCN(Cc3nccn3C)[C@H]3CS(=O)(=O)C[C@H]32)o1`, the “Percent Effect” value came out at 91.25%.

For `CO[C@@H]1CO[C@@]2(CCCN(Cc3nc(C)cs3)C2)C1.O=C(O)C(F)(F)F`, the “Percent Effect” value is recorded as 128.3%.

With `CNC(=O)c1cccc(C2CNCCN2C)c1` (stereo unspecified), the “Percent Effect” value is reported as -21.17%. Regarding `CS(=O)(=O)NCCCN1CCCC1c1ccccc1` (stereo unspecified), the “Percent Effect” value was determined as -6.695%. As for `Cc1nn(C)c(C)c1NC(=O)CNc1cc(C(F)(F)F)ccc1F`, the “Percent Effect” value is recorded as -4.216%.

(Values after ChEMBL document CHEMBL3988442, “University of Dundee, Small-Polar-MMV Screening Library” (2021).)
